Screens as filed in PubChem BioAssay.
FBW7 activator: human FBW7 E3 ligase activation, primary screen; hit rate 0.13% among 650,000; Q969H0; AlphaScreen FBW7–phospho-cyclin E peptide binding, activator screen; normalized activity (activation), % at 26.1 µM; AID 1259310; in the data active = normalized activity above about 1.9%;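 note: purified mutant Fbw7 with reduced substrate affinity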
Target sequence (Q969H0 whole entry, looked up): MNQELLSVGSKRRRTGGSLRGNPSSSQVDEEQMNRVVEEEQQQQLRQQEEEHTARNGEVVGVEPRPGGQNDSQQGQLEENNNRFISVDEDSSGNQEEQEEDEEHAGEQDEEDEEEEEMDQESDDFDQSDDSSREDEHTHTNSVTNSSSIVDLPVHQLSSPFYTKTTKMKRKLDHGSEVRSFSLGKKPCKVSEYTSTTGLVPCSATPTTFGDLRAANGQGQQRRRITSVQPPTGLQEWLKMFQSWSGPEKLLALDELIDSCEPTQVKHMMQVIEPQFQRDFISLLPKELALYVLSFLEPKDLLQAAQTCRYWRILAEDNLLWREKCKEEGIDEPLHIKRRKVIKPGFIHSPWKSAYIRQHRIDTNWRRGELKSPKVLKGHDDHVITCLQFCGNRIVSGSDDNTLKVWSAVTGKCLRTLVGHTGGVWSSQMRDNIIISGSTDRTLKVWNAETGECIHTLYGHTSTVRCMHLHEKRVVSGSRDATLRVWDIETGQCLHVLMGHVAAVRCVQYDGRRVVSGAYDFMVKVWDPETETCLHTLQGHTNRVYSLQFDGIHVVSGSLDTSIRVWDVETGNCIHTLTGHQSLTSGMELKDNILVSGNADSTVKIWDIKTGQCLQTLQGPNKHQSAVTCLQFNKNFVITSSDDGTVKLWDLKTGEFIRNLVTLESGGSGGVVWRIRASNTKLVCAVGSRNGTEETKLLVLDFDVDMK
MITF inh: inhibitors of human MITF; AID 1259374; inhibition, % at 2.6 µM; O75030; hit rate 0.91% among 650,000; AlphaScreen MITF homodimerization, bead proximity signal; in the data active = inhibition above about 50%;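 note: 0% = vehicle wells with protein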
GPR151 activ: activates the human receptor GPR151. hit rate 1% among 650,000. Q8TDV0. AID 1508602. PathHunter beta-arrestin GPR151 cells, luminescence. activation, % at 11.2 µM; in the data active = activation above about 4.9%;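 note: 0% = median of compound wells and 100% = cells with positive control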
TEAD-YAP inh: TEAD-YAP interaction inhibition; HEK-TIYL cells, TEAD-Gal4/YAP UAS-luciferase luminescence; inhibition, % at 9.12 µM; hit rate 1.4% among 640,000; AID 1259422; in the data active = inhibition above about 32%;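 note: 0% = median of test compound wells and 100% = reference inhibitor wells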
MITF confirm: human MITF inhibition, confirmation; shares compounds with MITF inh; AlphaScreen MITF homodimerization, biotin/His-MITF beads; inhibition, % at 2.6 µM; hit rate 16% among 4,700; AID 1259372;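 active = inhibition above a cutoff derived from the DMSO control wells, cut at about 28% in these data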;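 note: 0% = MITF dimer wells with DMSO only; inhibitors lower the bead chemiluminescence by keeping MITF from dimerizing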
AS interf DR: counter-screen: compounds optically interfering with AlphaScreen; shares compounds with MITF inh; AlphaScreen optical interference counterscreen, cell-free; IC50, µM; hit rate 6% among 480; AID 1259373; call rule not given here
AlphaScreen intf2: counter-screen: compounds optically interfering with AlphaScreen. hit rate 7.6% among 4,700. LysRS AlphaScreen counterscreen, signal interference, triplicate. inhibition, % at 2.6 µM. shares compounds with MITF inh;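 active = inhibition above a cutoff derived from the DMSO control wells, cut at about 30% in these data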
* hit, by the source's call; nt = no result shown. Rows were chosen to be rich in hits. Some 3.4% of all compounds tested hit in one or more screens of this group.

SMILES | FBW7 activator | MITF inh | GPR151 activ | TEAD-YAP inh | MITF confirm | AlphaScreen intf2 | others
Cc1cc2ncn(S(=O)(=O)c3ccc(S(N)(=O)=O)cc3)c2cc1C | 0.1 | 19.4 | -1.0 | -1.8 | nt | nt
CCC(=O)Nc1nnc(SCc2cccc(Cl)c2)s1 | 0.1 | 0.0 | -0.4 | -1.7 | nt | nt
COc1ccc(C(=O)NCc2nnc(SCC(=O)N3N=C(c4cccs4)CC3c3ccc(F)cc3)n2-c2ccccc2OC)cc1 (centres undefined) | 0.4 | 10.7 | 0.1 | 4.9 | nt | nt
CCC12c3ccccc3C(c3ccccc31)C1C(=O)NC(=O)C12 (centres undefined) | -0.2 | 71.0* | 2.6 | -0.7 | 63.1* | -30.6 | AS interf DR=>6.48
CC(C)(c1ccccc1)c1ccc(OCC(O)CNC2CCS(=O)(=O)C2)cc1 (centres undefined) | -0.2 | 76.6* | 0.0 | -3.4 | -17.6 | 7.1
Cc1onc(-c2ccccc2)c1C(=O)Nc1cccc(C#N)c1 | 1.1 | 70.1* | -0.1 | 7.6 | 8.7 | 8.8
O=C(CN1CCN(C(=O)NCc2cccs2)CC1)c1ccco1 | 0.1 | 57.5* | -0.8 | 5.2 | 9.0 | 27.7
CC(=O)c1cccc(NC(=S)NCCn2cc(Cl)cn2)c1 | 0.4 | 67.8* | 0.9 | 2.5 | 12.9 | 9.3
COc1ccc2[nH]c(=O)c(CN(CCCO)S(=O)(=O)c3c(C)cc(C)cc3C)cc2c1 | 0.0 | -0.4 | -0.5 | -6.6 | nt | nt
CCOc1ccc(CN2CCN(Cc3cc(OC)c(O)c(OC)c3)CC2)cc1 | 0.0 | 55.6* | 3.3 | -14.5 | 1.9 | 8.3
O=C1CC(N2CCN(Cc3ccccc3)CC2)C(=O)N1c1ccc(Br)cc1Br (centres undefined) | 0.4 | 25.4 | 0.2 | 0.1 | nt | nt
CCN1CCN(CCCOc2cccc(C(F)(F)F)c2)CC1 | 0.1 | 56.4* | -0.2 | 15.8 | 13.9 | 10.2
Cc1ccc(C(C)(C)C)c(OCCC#N)c1 | 0.3 | 17.0 | -0.5 | 2.3 | nt | nt
OCC1CCCN1c1nc(NCc2cccc(C(F)(F)F)c2)c2ncn(Cc3ccc(C(F)(F)F)cc3)c2n1 (centres undefined) | -0.2 | -2.0 | -1.0 | -4.2 | nt | nt
COc1ccc(CN2CCN(Cc3ccccc3Cl)CC2)c(OC)c1OC | -0.1 | 54.3* | -0.3 | 4.5 | 14.0 | 18.4
CCn1c2ccccc2c2cc(CN(C)CCc3ccccn3)ccc21 | -0.2 | 73.6* | -1.0 | -5.3 | 3.8 | 22.1
COc1cccc(CN2CCN(Cc3cccc(Oc4ccccc4)c3)CC2)c1OC | 0.5 | 74.2* | -0.2 | -6.9 | 4.7 | 2.7
COc1ccc(-c2nn(-c3ccccc3)cc2C2CC(c3cccs3)=NN2C(C)=O)cc1 (centres undefined) | 0.2 | -2.7 | 1.6 | -2.9 | nt | nt
COc1ccccc1NC(=O)C(=O)N1N=C(CC(C)C)CC1(O)C(F)(F)F (centres undefined) | -0.1 | 14.8 | -0.4 | 6.4 | nt | nt
Cc1ncc(CO)c(/C=N/NC(=S)Nc2ccc(Cl)cc2)c1O | -0.3 | 64.0* | -0.5 | 9.1 | -15.3 | 21.4
CC(=O)c1cccc(NC(=O)Nc2ccccc2)c1 | 0.1 | 0.3 | -1.4 | -24.7 | nt | nt
CCn1cnc2sc(C(=O)N3CCN(c4ccc([N+](=O)[O-])cc4)CC3)c(C)c2c1=O | 0.3 | 21.3 | 0.3 | 2.3 | nt | nt
CCn1c2ccccc2c2cc(CN3CCN(Cc4cc(OC)c(OC)c(OC)c4)CC3)ccc21 | 0.5 | 61.3* | -1.2 | 1.4 | 0.9 | 2.3
O=C(CSc1nsc(SCC(=O)Nc2ccc(Cl)c(Cl)c2)n1)Nc1ccc(Cl)c(Cl)c1 | 0.4 | 58.8* | 0.7 | -9.8 | 39.0* | 10.9
CC(C)C(=O)NCCc1nc2ccccc2n1Cc1ccccc1 | 0.0 | 7.6 | -0.1 | -4.1 | nt | nt
SMILES | FBW7 activator | MITF inh | GPR151 activ | TEAD-YAP inh | MITF confirm | AlphaScreen intf2 | others
O=C(OC1CCCC1=O)c1ccc(S(=O)(=O)N2CCCCC2)cc1 (centres undefined) | -0.1 | 73.9* | -0.5 | -7.2 | 64.5* | 2.2 | AS interf DR=>6.64
O=C(NCc1ccccc1)C1CC12CCN(C(=O)CCCc1cccs1)CC2 (centres undefined) | 0.1 | 61.7* | 1.0 | -33.0 | 1.1 | 6.9
O=C(c1ccccc1)N1CCN(c2cc(N3CCCCC3)c(F)cc2[N+](=O)[O-])CC1 | -0.3 | -4.5 | -0.1 | 1.6 | nt | nt
N#Cc1ccccc1NC(=O)CN1CCN(Cc2ccccc2)CC1 | 0.2 | 60.1* | -1.3 | -5.6 | 4.3 | -0.4
O=C(CN1CCCCCCC1)N/N=C/c1ccc(F)c(Br)c1 | 0.2 | 57.1* | -0.8 | -9.5 | 3.3 | 0.9
COc1ccc(S(=O)(=O)N2CCN(Cc3ccncc3)CC2)cc1 | -0.1 | 68.6* | -1.2 | -3.2 | -2.4 | 0.5
Cc1nnc(Sc2nc3ccccc3s2)c2ccccc12 | 0.7 | 4.5 | -0.4 | -47.4 | nt | nt
COc1cc(/C=N/N=C2\NC(=O)C(CC(=O)O)S2)ccc1OCc1ccc(C)cc1 (centres undefined) | 0.2 | 65.7* | -1.3 | -40.4 | 44.9* | 3.6 | AS interf DR=>6.48
Cc1occc1C(=O)N/N=C/C1CC=CCC1 (centres undefined) | 0.2 | 81.3* | -3.7 | -45.4 | -10.1 | -5.3
CCOc1ccc2nc(NC(=O)CCCC(=O)O)sc2c1 | -0.2 | -12.0 | -0.5 | 13.1 | nt | nt
O=C(COc1ccccc1)N1CCC(Cn2cnc3ccccc32)CC1 | -0.4 | 56.2* | -0.6 | 7.4 | 8.9 | 12.0
O=C(CC1OC(=O)C(Br)=C1Br)CC1OC(=O)C(Br)=C1Br (centres undefined) | -0.8 | 73.5* | -0.5 | 1.2 | 14.2 | 2.4
CCc1cccc2c1N=C/C2=C\c1c(O)n(Cc2ccccc2)c(=O)[nH]c1=O | -0.5 | 3.2 | -2.1 | -8.9 | nt | nt
COCCCNC(=O)/C(C#N)=C/c1cc(C)n(-c2ccc(C)cc2)c1C | -0.3 | 10.2 | -0.3 | 4.8 | nt | nt
Cc1ccc(C)c(CSCC2Nc3ccc(C(=O)N4CCOCC4)cc3NC2=O)c1 (centres undefined) | 0.1 | 1.6 | -0.3 | -3.1 | nt | nt
COc1cccc(CC(=O)N2CCC3(CC2)OCc2ccccc2O3)c1OC | 0.1 | 8.2 | 0.0 | 5.2 | nt | nt
O=C(CSc1cn(CCNC(=O)c2ccccc2)c2ccccc12)NCC1CCCO1 (centres undefined) | 0.1 | -18.2 | -0.2 | -5.5 | nt | nt
COCCNC(=O)CCC1CCN(Cc2ccc(NC(C)=O)cc2)CC1 | 0.1 | 7.6 | -1.7 | 0.0 | nt | nt
CCc1ccc(CN2CCN(CC3CC=CCC3)CC2)cc1 (centres undefined) | 0.0 | 69.3* | -1.1 | -7.7 | -3.7 | 0.6
CCCOC(=O)CN1C(=O)c2ccc(C(=O)OCCC)cc2C1=O | 0.1 | 8.4 | 0.4 | -4.6 | nt | nt
CCC/C=N/NC(=O)COc1ccc(Br)cc1 | 0.0 | -2.5 | 1.1 | 6.4 | nt | nt
COc1cc(OC)cc(C(=O)N2CCN(Cc3ccc(Cl)cc3)CC2)c1 | -0.1 | 57.7* | -1.0 | 10.3 | 27.0 | 14.6
Cc1cc(Br)c(S(=O)(=O)N2CCCCC2)cc1C | 0.3 | 12.1 | -1.3 | 1.4 | nt | nt
COc1ccc(CN2CCN(Cc3cc(OC)c4c(c3)OCO4)CC2)c(OC)c1 | 0.3 | 29.7 | -1.8 | 17.2 | nt | nt
CNC(=O)c1ncccc1Nc1cc(Nc2ccc3c(c2)NC(=O)C3)ncc1C(F)(F)F | 0.1 | 8.0 | -0.7 | -8.4 | nt | nt
CS(=O)(=O)N(CC(=O)NCc1ccco1)C1CCCCC1 | 0.1 | -1.0 | -0.1 | -3.9 | nt | nt
COc1cc(CN2CCN(C(=O)c3ccncc3)CC2)cc(OC)c1OC | 0.0 | 72.0* | 0.5 | -0.5 | 3.4 | -6.2
CCOc1cc(CN2CCN(S(C)(=O)=O)CC2)ccc1OC | 0.2 | 55.0* | -1.2 | -14.9 | -9.3 | -2.2
CCC1(C(=O)c2ccccc2)C2c3ccccc3OC(=O)C21C(=O)N1CCOCC1 (centres undefined) | 0.4 | 20.2 | -0.2 | -13.7 | nt | nt
